From PubChem BioAssay (NCATS)
Records with an inconclusive call do not appear. Entries that show only a call come without a potency. Activity calls are given as the source filed them. Calls come from the whole dose curve; as a rule, active = well fitted curve in the direction sought with a large enough effect; inconclusive = small, poorly fitted or top-dose-only effect, or another doubt; inactive = no such curve, though single readings can be large; an effect the other way counts as inactive or inconclusive.

Assays:
[1] = biological target: Ferritin light chain (Equus caballus) (UniProt P02791); experiment: qHTS Validation Assay for Identification of Novel General Anesthetics (AID 2323); note: series mostly up to about 77 µM
Procedure, shortened: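 Normalized fluorescence response, scaled between free 1-AMA and 1-AMA/apoferritin complex, fitted to a four-parameter Hill equation for concentration-effect values. Binding mix: 10 uM horse-spleen apoferritin, 50% saturated 1-AMA in PBS; read 380/535 nm after 10 min.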

[2] = biological target: ATP-dependent DNA helicase Q1 (Homo sapiens) (UniProt P46063); experiment: qHTS Validation Assay for Inhibitors of RecQ-Like Dna Helicase 1 (RECQ1) (AID 2353)
Procedure, shortened: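 RECQ1T1 50 nM; forked duplex (20 bp + 30-nt ss tails) 200 nM, ATP 2 mM final; pH 8.0, 2 mM MgCl2, 2.5 ug/ml poly(dI-dC); 15 min compound preincubation; discontinuous kinetic read over 2 h at RT.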

[3] = Cytometric Cell-Based qHTS for Inhibitors of the mTORC1 Signaling Pathway in MEF (Tsc2-/-, p53-/-) Cells (AID 2660);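 note: Tsc2 and p53 null MEFs carrying empty vector with compound for 24 h; percent of cells above a phospho-rpS6 to PI ratio cutoff in each well; series mostly up to about 38 µM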
Procedure, shortened: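 Cells are plated, treated with compound for 24 hrs at 37 degree Celsius, then fixed, blocked and immunostained for phospho-rpS6 Ser235/236. Propidium iodide counterstain follows. Per-well % positive cells is derived from the PI-normalized phospho-S6 signal.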

[4] = High Content Imaging Cell-Based qHTS for Inhibitors of the mTORC1 Signaling Pathway in MEF (Tsc2-/-, p53-/-) Cells (AID 2666);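 note: percent of cells scored positive for phospho-rpS6 Ser235/236 immunostaining by imaging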
Procedure, shortened: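 Tsc2-/-, p53-/- MEFs (empty-vector stable) grown in DMEM + 10% FBS were exposed to compounds for 24 hrs at 37 degree Celsius, fixed, and stained with Alexa-488 anti-phospho-rpS6 Ser235/236 plus Hoechst. Imaging gave the percentage of positive cells per well.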

[5] = biological target: RecQ-like DNA helicase BLM (Homo sapiens) (UniProt P54132); experiment: qHTS Validation Assay for Inhibitors of Bloom's syndrome helicase (BLM) (AID 2364)
Procedure, shortened: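 Forked 20-bp duplex substrate (200 nM, TAMRA/BHQ-2) plus 2 mM ATP added after 15 min compound preincubation with 50 nM enzyme, pH 8.0, poly(dI-dC) 2.5 ug/ml. Strand separation followed by fluorescence (525/598 nm) over 2 h, normalized to enzyme-free and DMSO controls.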

[6] = High Content Imaging Cell-Based qHTS for Inhibitors of the mTORC1 Signaling Pathway in MEF Cells (AID 2667);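 note: Tsc2-/- p53-/- MEFs stably re-expressing wild-type Tsc2 exposed 24 h; series mostly up to about 38 µM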
Procedure, shortened: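 Tsc2-/-, p53-/- MEFs stably re-expressing WT Tsc2, grown in DMEM + 10% FBS, were treated with compounds for 24 hrs at 37 degree Celsius, fixed, and stained with Alexa-488 phospho-rpS6 Ser235/236 antibody plus Hoechst; results given as % positive cells.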

[7] = Cytometry Cell-Based qHTS for Inhibitors of the mTORC1 Signaling Pathway in MEF cells (AID 2668);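 note: Tsc2-/- p53-/- mouse embryonic fibroblasts stably re-expressing wild-type Tsc2; percent cells positive for phospho-rpS6 Ser235/236 relative to propidium iodide stain; series mostly up to about 38 µM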
Procedure, shortened: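 In MEFs grown in DMEM + 10% FBS, a 24 hrs compound exposure preceded imaging of phospho-rpS6 Ser235/236 by laser-scanning cytometry.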

[8] = Validation screen for small molecules that induce DNA re-replication in MCF 10A normal breast cells (AID 463097); note: nearly all actives have a fitted effect of over 60% in size; note: potency is the fitted concentration of half-maximal effect
Procedure, shortened: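 Following 48 hr compound incubation (37 C, 5% CO2), MCF 10A cells receive Hoechst for 40 min at 37 C. Nuclei are then scanned (excitation 405 nm, emission 500-530 nm) for total fluorescence intensity.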

ATP-dependent DNA helicase Q1 (Homo sapiens), sequence (P46063 whole entry, looked up): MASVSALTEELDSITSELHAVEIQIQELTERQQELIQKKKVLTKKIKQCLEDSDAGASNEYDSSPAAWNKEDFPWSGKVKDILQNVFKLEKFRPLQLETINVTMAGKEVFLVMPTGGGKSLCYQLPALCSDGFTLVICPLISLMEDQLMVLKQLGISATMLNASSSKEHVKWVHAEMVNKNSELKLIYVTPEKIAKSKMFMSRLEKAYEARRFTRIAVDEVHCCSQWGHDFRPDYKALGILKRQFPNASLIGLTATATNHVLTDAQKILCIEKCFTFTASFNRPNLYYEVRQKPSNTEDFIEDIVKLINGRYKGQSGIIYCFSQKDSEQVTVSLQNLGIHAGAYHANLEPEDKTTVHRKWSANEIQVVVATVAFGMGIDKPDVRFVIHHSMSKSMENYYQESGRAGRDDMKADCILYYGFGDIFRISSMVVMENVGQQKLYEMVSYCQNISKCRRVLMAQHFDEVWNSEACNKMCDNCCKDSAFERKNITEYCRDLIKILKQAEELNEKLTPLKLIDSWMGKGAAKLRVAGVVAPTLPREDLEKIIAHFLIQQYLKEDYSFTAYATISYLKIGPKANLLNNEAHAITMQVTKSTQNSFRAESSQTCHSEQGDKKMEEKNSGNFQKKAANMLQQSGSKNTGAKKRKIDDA
Ferritin light chain (Equus caballus), sequence (P02791 2-175 limits assumed): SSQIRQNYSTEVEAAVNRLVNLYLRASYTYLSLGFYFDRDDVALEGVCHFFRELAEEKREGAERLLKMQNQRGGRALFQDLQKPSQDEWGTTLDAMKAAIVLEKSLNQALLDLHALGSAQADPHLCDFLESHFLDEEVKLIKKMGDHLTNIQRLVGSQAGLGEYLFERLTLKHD
RecQ-like DNA helicase BLM (Homo sapiens), sequence (P54132 whole entry, looked up): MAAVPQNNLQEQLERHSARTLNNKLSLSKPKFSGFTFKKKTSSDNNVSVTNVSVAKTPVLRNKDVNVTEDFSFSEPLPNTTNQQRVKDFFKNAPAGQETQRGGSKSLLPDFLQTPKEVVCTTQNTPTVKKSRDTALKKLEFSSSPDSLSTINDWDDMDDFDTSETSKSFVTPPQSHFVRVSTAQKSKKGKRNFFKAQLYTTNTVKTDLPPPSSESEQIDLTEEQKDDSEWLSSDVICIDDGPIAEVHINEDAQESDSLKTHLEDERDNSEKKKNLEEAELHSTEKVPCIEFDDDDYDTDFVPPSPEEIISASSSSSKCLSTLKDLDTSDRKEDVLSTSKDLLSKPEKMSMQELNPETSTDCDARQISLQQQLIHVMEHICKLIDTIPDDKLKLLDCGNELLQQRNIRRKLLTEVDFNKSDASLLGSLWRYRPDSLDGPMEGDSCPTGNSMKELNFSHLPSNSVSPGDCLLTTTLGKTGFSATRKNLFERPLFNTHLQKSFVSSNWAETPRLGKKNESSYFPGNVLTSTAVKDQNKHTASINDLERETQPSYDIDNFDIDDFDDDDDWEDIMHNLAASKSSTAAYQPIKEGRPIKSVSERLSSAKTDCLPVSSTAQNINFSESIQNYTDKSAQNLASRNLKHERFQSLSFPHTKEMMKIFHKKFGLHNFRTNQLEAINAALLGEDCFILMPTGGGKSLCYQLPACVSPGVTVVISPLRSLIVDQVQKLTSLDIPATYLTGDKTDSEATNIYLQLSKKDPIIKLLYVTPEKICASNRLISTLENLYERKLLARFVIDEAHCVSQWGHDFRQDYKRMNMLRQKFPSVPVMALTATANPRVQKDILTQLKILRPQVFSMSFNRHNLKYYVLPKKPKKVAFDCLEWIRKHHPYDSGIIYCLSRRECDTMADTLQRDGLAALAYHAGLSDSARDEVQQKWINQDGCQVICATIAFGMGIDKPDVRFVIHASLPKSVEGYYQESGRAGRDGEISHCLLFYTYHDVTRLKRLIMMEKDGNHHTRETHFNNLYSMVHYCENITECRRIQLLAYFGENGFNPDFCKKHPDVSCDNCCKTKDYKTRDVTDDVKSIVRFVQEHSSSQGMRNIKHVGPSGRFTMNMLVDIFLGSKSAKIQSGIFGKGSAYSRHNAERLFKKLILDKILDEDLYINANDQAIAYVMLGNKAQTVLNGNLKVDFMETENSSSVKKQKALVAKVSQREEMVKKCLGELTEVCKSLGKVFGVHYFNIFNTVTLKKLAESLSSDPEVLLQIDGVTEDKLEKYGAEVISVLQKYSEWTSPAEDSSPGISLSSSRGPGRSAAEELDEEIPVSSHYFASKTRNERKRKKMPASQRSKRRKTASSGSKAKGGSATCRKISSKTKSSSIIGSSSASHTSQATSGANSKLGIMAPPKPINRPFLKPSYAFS

| SMILES | Potency [1] | Potency [2] | outcome [3] | Potency [4] | Potency [5] | Potency [6] | Potency [7] | Potency [8] |
| --- | --- | --- | --- | --- | --- | --- | --- | --- |
| COc1ccccc1N1CCN(CCCCNS(=O)(=O)c2cccc3c(N(C)C)cccc23)CC1 | inactive | inactive | inactive | inactive | – | – | – | – |
| NCCSSCCN | inactive | inactive | inactive | inactive | inactive | inactive | inactive | inactive |
| CC(COc1ccc(/C=C/c2ccccc2)cc1)[N+](C)(C)C (configuration not stated) | inactive | inactive | inactive | inactive | inactive | – | – | – |
| CC(C)NCC(O)COc1cccc2ccccc12 (configuration not stated) | inactive | inactive | inactive | inactive | inactive | inactive | inactive | inactive |
| O=S(=O)(c1cccc2c(I)cccc12)N1CCCNCC1 | inactive | inactive | inactive | inactive | inactive | – | – | – |
| NCCNC(=O)c1ncsc1-c1cccc(F)c1 | inactive | inactive | inactive | inactive | inactive | inactive | inactive | inactive |
| CCCn1c(=O)c2[nH]c(-c3ccc(OCC(=O)NCCN)cc3)nc2n(CCC)c1=O | inactive | inactive | inactive | inactive | inactive | inactive | inactive | inactive |
| C[C@@H](CN1CCC(Cc2ccccc2)CC1)[C@@H](O)c1ccc(O)cc1 | inactive | inactive | inactive | inactive | inactive | inactive | – | – |
| Oc1ccccc1O | inactive | inactive | – | inactive | – | – | – | – |
| CC(C)(C)c1ccc(S(=O)(=O)/C=C/C#N)cc1 | inactive | inactive | inactive | inactive | – | inactive | – | 1120 nM (active) |
| N=C(N)SCCc1ccc(CCSC(=N)N)cc1 | inactive | inactive | inactive | inactive | – | inactive | inactive | inactive |
| Cc1ccc(C(=O)O[C@H](C(=O)O)[C@@H](OC(=O)c2ccc(C)cc2)C(=O)O)cc1 (tested in a mixture with another compound) | inactive | inactive | inactive | inactive | – | inactive | inactive | inactive |
| CC1(C)CCC=[N+]1[O-] | inactive | inactive | inactive | inactive | – | inactive | inactive | inactive |
| O=C(O)[C@@H]1C[C@H](C(=O)O)N1 | inactive | inactive | inactive | inactive | – | inactive | – | inactive |
| NC(=O)C(=O)O | inactive | inactive | inactive | inactive | – | inactive | inactive | inactive |
| Cn1c(=O)c2[nH]c(-c3ccccc3)nc2n(C)c1=O | inactive | inactive | inactive | inactive | – | inactive | inactive | inactive |
